Screens as filed in PubChem.
EWS-Fli block: blocks EWS/Fli oncoprotein-driven transcription; A673 NR0B1-luciferase reporter, viability-normalised; AID 651661; inhibition, % at 12.6 µM; 350,000 compounds, 0.67% hits;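 active = mean inhibition of at least 50% after viability correction, with every replicate also passing that limit; inconclusive = mean reaches 50% but only one of two replicates passes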;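 note: firefly luciferase signal divided by Alamar Blue viability fluorescence both relative to DMSO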
PAX8 reporter: PAX8 transcriptional activity inhibition. RMG-I TPO-luciferase reporter, SteadyGlo, 24 h. AID 652154. inhibition, % at 12.6 µM. 360,000 compounds, 1.2% hits;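 active = mean replicate inhibition at least 60% with every replicate also reaching 60%; inconclusive = only one of the two criteria is met; inactive = mean below 60% and not all replicates reaching 60%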;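 note: luciferase light reporting Pax8 driven TPO promoter activity; plate controls were median of neutral control wells for no effect and mitoxantrone controls for full effect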
TRPM1 prom inh: reduces MITF-dependent TRPM1 promoter luciferase signal | SK-MEL-5 TRPM1 promoter luciferase, 24 h | inhibition, % at 12.5 µM | 330,000 compounds, 0.83% hits;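 active = mean inhibition across replicates of 60% or more, whatever share of single replicates reaches that level; inconclusive = some that reach 60%, reason not given; inactive = mean inhibition across replicates below 60%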
Shn3 3UTR inh: reduces Shn3 3'UTR luciferase signal in osteoblasts | 360,000 compounds, 0.52% hits | Clone20 osteoblast Shn3 3'UTR firefly luciferase, 24 h | AID 588674 | inhibition, % at 12.5 µM;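 active = mean inhibition of at least 75% with every replicate also reaching 75%; inconclusive = mean inhibition at least 75% but some replicate below; inactive = mean inhibition below 75%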;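 note: 0% = median of neutral control wells and 100% = pilot-screen positive control compound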
EBV LMP1 NFkB: inhibitors of Epstein-Barr LMP1-induced NF-kappaB reporter | inhibition, % at 12.5 µM | 350,000 compounds, 0.69% hits | AID 504558 | LMP1-induced NF-kappaB luciferase reporter cells, luminescence; in the data active = inhibition above about 41%; inconclusive = no clear call, values can overlap the other calls;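 note: 0% = neutral control wells and 100% = reference inhibitor control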
LGR2 inh: Drosophila LGR2 receptor signaling inhibition | inhibition, % at 9.99 µM | 380,000 compounds, 0.35% hits | HEK293 LGR2, CRE-luciferase, bursicon-stimulated, 4 h;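 active = drop in luminescence signal, shown as inhibition above about 50% in the replicate tests, limit read from the data, passing the limit was not always enough; inconclusive = probably only some replicates passing the limit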;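 note: agonist challenge used bursicon conditioned medium at about half maximal strength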
Active calls of the source: *; ? = inconclusive; · = no result shown. Only some compounds are listed: those with a hit (about 2.2% of all), similar ones and a draw of the others.

SMILES	EWS-Fli block	PAX8 reporter	TRPM1 prom inh	Shn3 3UTR inh	EBV LMP1 NFkB	LGR2 inh
CCOc1ccc(CCN2C(=S)N([C@@H](Cc3ccc(O)cc3)CN3CCCC3CN3C(=S)NC[C@@H]3Cc3ccc(O)cc3)C[C@@H]2CC(C)C)cc1 (stereo partly specified)	27	54	29	21	14	·
CN(C)C(=O)[C@@H]1[C@@H](CO)[C@@H]2Cn3c(ccc(C4=CCCC4)c3=O)[C@H]1N2C(=O)Nc1ccccc1	0	·	·	·	·	7
C[C@H](CO)N1C[C@H](C)[C@@H](CN(C)C(=O)C2CCOCC2)Oc2ncc(-c3ccccc3)cc2C1=O	-11	·	·	·	·	-16
O=C(NC1C(=O)NNC1c1ccccc1)c1ccccc1 (stereo unspecified)	·	·	-23	-56	44*	·
CN(C)CCNc1ncnc2c1sc1nc(N3CCOCC3)c3c(c12)CC(C)(C)SC3	·	48	77*	6	8	·
C[C@@H]1CN([C@@H](C)CO)C(=O)Cc2cc(NC(=O)CCCCCC(=O)Nc3ccccc3N)ccc2O[C@@H]1CN(C)Cc1ccc(-c2ccccc2)cc1	14	24	·	·	·	·
Cn1c(C=O)c(-c2ccc3cc[nH]c3c2)c2ccccc21	-11	-2	12	-9	-1	-3
O=S(=O)(NC1c2cccc3cccc(c23)C1Sc1ncccn1)c1ccccc1 (stereo unspecified)	6	-3	1	-12	61*	16
CCNC(=O)Nc1ccc2c(c1)C(=O)N(C)[C@H]1CC[C@@H](CC(=O)NCc3ccc(F)cc3)O[C@H]1CO2	4	9	·	·	·	9
CC[C@]1(c2ccccc2OC)ON(c2ccccc2C(F)(F)F)C1=O	23	84*	·	·	·	-4
C[C@@H]1CN([C@H](C)CO)C(=O)c2cc(NC(=O)c3ccncc3)ccc2O[C@@H](C)CCCCO[C@H]1CN(C)C(=O)Nc1ccccc1	4	-6	·	·	·	1
Cc1cccc(-c2noc(CCC(=O)NCc3ccco3)n2)c1	-20	·	3	-10	-2	·
CC1CC(C)CN(C(=O)/C=C/c2ccc([N+](=O)[O-])s2)C1 (stereo unspecified)	25	68*	82*	7	-96	25
CCCNC(=O)N1CCC2(CC1)CN(C(=O)c1cccnc1)[C@H](CO)c1[nH]c3cc(OC)ccc3c12	-2	·	·	·	·	16
Cc1csc(N/N=C/c2ccccn2)n1	42	-1	46	48	?	69*
C[C@H](CO)N1C[C@H](C)[C@@H](CN(C)C(=O)CCC(F)(F)F)OCCCC[C@H](C)Oc2ccc(NC(=O)CCCN(C)C)cc2C1=O	-16	-13	·	·	·	-3
Cc1ccc(S(=O)(=O)N(C)C[C@@H]2OCCCC[C@H](C)Oc3ccc(NS(=O)(=O)c4cccs4)cc3C(=O)N([C@H](C)CO)C[C@H]2C)cc1	11	78*	·	·	·	4
O=C(C=Cc1ccccc1)c1ccc([N+](=O)[O-])cc1	0	-17	-8	-7	56*	-13
COc1ccccc1CNC(=O)C[C@H]1CC[C@@H]2[C@H](COc3ccc(NC(=O)Nc4ccc(F)c(F)c4)cc3C(=O)N2C)O1	-8	24	·	·	·	0
C=C1CC(COc2ccc3c(C)c(Cl)c(=O)oc3c2)(c2ccccc2)OC1=O (stereo unspecified)	?	100*	101*	96*	1	49*
CCCC(=O)NC(c1ccc2c(c1)OCO2)c1cc(Cl)c2cccnc2c1O (stereo unspecified)	·	·	31	87*	13	·
CCOC(=O)[C@H]1[C@H]2COc3ccc(OC)cc3[C@@H]2N2C(=O)CN(C)C(=O)[C@@]12C	0	-11	3	13	47*	4
CCOC(=O)c1ccc(NC(=S)N2CCSC2c2ccc(OC)cc2)cc1 (stereo unspecified)	·	-6	-2	11	67*	7
Cn1ncc2c(O/N=C(\N)c3ccc(C(C)(C)C)cc3)ncnc21	·	·	80*	5	-59	·
CC(C)Cc1nc2oc3c(Cl)ncnc3c2c2c1CCC2	58*	·	?	-14	-2	-2
SMILES	EWS-Fli block	PAX8 reporter	TRPM1 prom inh	Shn3 3UTR inh	EBV LMP1 NFkB	LGR2 inh
COc1ccc(-n2nc(C(=O)NCc3ccco3)c3c4ccccc4n(C)c3c2=O)cc1	7	26	18	-10	-1	-9
CC(=O)c1c(C)[nH]c(C(=O)Nc2ccc(C)cn2)c1C	·	?	45	39	58*	·
O=C(Nc1ccc(C(F)(F)F)cc1)Nc1ccc2c(c1)[C@@H]1C[C@H](CC(=O)N3CCc4ccccc4C3)O[C@H](CO)[C@@H]1O2	27	109*	·	·	·	12
CCC1=Nc2cc(C(=O)NCCN3CCOCC3)ccc2Sc2ccc(C)cc21	6	-4	-4	3	5	-6
OCCN(CCO)CC(O)COCCC12CC3CC(CC(C3)C1)C2 (stereo unspecified)	·	·	-4	4	73*	·
Cc1cc(OCC(O)CNC(C)c2ccccc2)ccc1C(C)C (stereo unspecified)	20	-6	6	5	-9	66*
COc1cc(Nc2ncc3c(n2)CCN(C(=O)Nc2ccc(C(C)C)cc2)C3)cc(OC)c1OC	1	65*	·	20	·	16
CCCC#Cc1ccc([C@H]2[C@@H](C#N)N(C(=O)C3CCCCC3)[C@H]2CO)cc1	7	79*	·	·	·	17
Cc1csc(NC(=O)CSc2nnc(-c3ccc(Cl)cc3)n2N)n1	·	·	8	1	-3	-8
CCC(=O)Nc1ccc2c(c1)C(=O)N(C)C[C@@H](OC)[C@@H](C)CN(Cc1ccccc1)[C@@H](C)CO2	1	·	·	·	·	1
N/C(=N\OC(=O)c1cccc(F)c1)c1ccccn1	29	20	-16	-1	23	?
C[C@H](O)C#Cc1ccc2c(c1)O[C@H](CN(C)Cc1ccc(-c3ccccc3)cc1)[C@H](C)CN([C@H](C)CO)S2(=O)=O	12	41	·	·	·	20
CS(=O)(=O)N(Cc1ccc(Cl)cc1)c1ccc(C(=O)N/N=C/c2cc3ccccc3nc2Cl)cc1	·	·	-3	6	58*	3
C[C@@H]1CN([C@H](C)CO)S(=O)(=O)c2ccc(-c3ccccc3)cc2O[C@@H]1CN(C)Cc1ccccn1	0	·	·	·	·	6
O=C(Cc1cccs1)N/N=C/C=C/c1ccccc1	-5	107*	-3	4	2	-16
COc1cccc(NC(=O)c2cc3ccccc3oc2=O)c1	33	-108	5	10	28	25
COc1ccc(CN(C)C[C@H]2OCCCC[C@@H](C)Oc3ccc(NS(=O)(=O)c4cn(C)cn4)cc3C(=O)N([C@@H](C)CO)C[C@H]2C)cc1	-13	-20	·	·	·	24
Cc1ccc(-n2nnnc2Sc2nc([N+](=O)[O-])nn2C)c(C)c1	·	·	73*	-35	-1	·
COc1cccc2c1C(=O)c1c(O)c3c(c(O)c1C2=O)C[C@@](O)(C(C)=O)C[C@@H]3O[C@H]1C[C@H](N)[C@H](O)[C@H](C)O1	70*	114*	96*	96*	91*	100*
Oc1ccc(F)c2cccnc12	8	94*	10	8	-8	-4
COc1ccc(N2CCN(C(=O)c3ccc(CNS(=O)(=O)c4ccc(C)cc4)cc3)CC2)cc1	12	19	10	23	19	0
